Shown are actives, neighbours in structure and some others; about 2.3% of the full set was active somewhere.
CHRM1 agonist: human M1 muscarinic receptor agonism. P11229. CHO-K1 hM1, Fluo-8 calcium fluorescence, agonist mode; 0% DMSO, 100% acetylcholine EC100. activation, % at 3 µM. 360,000 compounds, 0.33% hits. AID 588814;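 active means activation above the run's mean compound activation plus 3 SD, cut at about 16% in these data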;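 further: peak over basal fluorescence ratio within a 140 s kinetic read after compound addition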
Target sequence (P11229 whole entry, looked up): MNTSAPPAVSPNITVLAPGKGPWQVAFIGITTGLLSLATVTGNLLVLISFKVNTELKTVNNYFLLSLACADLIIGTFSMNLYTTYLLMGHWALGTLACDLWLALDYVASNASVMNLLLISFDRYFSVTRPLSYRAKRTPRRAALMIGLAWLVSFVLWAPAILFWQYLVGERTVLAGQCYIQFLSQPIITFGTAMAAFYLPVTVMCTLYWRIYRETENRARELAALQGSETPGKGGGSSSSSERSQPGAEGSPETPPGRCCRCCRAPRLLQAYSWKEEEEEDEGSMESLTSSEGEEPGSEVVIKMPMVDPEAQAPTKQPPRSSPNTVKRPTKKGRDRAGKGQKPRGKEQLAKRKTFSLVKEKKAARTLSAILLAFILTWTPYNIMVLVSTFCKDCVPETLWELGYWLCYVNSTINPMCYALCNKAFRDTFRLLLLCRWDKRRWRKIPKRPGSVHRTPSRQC
M1 antag: human CHRM1 antagonism; P11229; CHO-K1 hM1, Fluo-8 calcium fluorescence, ACh EC80 antagonist; inhibition, % at 3 µM; 360,000 compounds, 1.3% hits; AID 588852;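 active means percent inhibition above its own plate's cutoff, namely the mean of that plate's compound wells plus 3 SD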;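 further: peak over basal fluorescence ratio during 140 s after agonist addition; 0% = ACh EC80 plus DMSO and 100% = DMSO alone without agonist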
CHO-K1 Ca PAM: counter-screen for M1 PAMs: effect in parental CHO-K1 cells | activation, % at 3 µM | 360,000 compounds, 0.02% hits | AID 602247 | ATP EC20, Fluo-8 calcium fluorescence; 0% at ATP EC20, 100% at ATP max;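 active means activation above the run cutoff, the mean activation of all test compounds plus 3 SD, cut at about 40% in these data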;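 further: peak over basal fluorescence ratio in a 140 s read after ATP addition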
M1 PAM: positive allosteric modulators of human M1 muscarinic receptor; CHO-K1 hM1, Fluo-8 calcium fluorescence, ACh EC20; 0% = ACh EC20, 100% = maximal ACh; activation, % at 3 µM; 360,000 compounds, 0.088% hits; in the data active means activation above about 19%, passing the limit was not always enough
CHO-K1 Ca antag: counter-screen for M1 antagonists: effect in parental CHO-K1 cells; ATP-induced calcium, Fluo-8 fluorescence; inhibition, % at 3 µM; 360,000 compounds, 0.6% hits; AID 602250;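 active means inhibition above a per-plate cutoff, the plate's mean sample inhibition plus 3 SD, cut at about 24% in these data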;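 further: 0% = DMSO plus EC80 ATP and 100% = DMSO alone without ATP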
CHO-K1 Ca ag: nonselective activator or artifact in parental CHO-K1 cells. 360,000 compounds, 0.48% hits. Fluo-8 calcium fluorescence; scaled to maximal ATP response, vehicle zero. activation, % at 3 µM; in the data active means activation above about 15%;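 further: untransfected CHO-K1 host cells lacking M1 receptor as counterscreen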
Starred values were filed as active, the others as inactive; ! = not confirmed by another sample.

SMILES | CHRM1 agonist | M1 antag | CHO-K1 Ca PAM | M1 PAM | CHO-K1 Ca antag | CHO-K1 Ca ag
C=C[C@H]1CN2CC[C@H]1C[C@@H]2[C@@H](O)c1ccnc2ccc(OC)cc12 | -6 | -12 | -5 | 0 | 25*! | 4
CC(C)Cn1c(-c2ccc(Br)cc2)c[nH]c1=S | -3 | 15 | 24 | -13 | -23 | 15*
CCCNC(=O)C1(C)CCCN(Cc2ccc(Oc3ccccc3)cc2)C1 (stereo not drawn) | -8 | 40* | 10 | -25 | 0 | 0
C/C(=N\OC(=O)c1c(-c2ccccc2Cl)noc1C)c1nccs1 | -4 | 34 | 10 | -18 | -9 | 0
COc1cc(NS(=O)(=O)c2ccc(NC(=S)NC(=O)c3ccco3)cc2)ncn1 | -6 | 4 | 4 | -2 | 19 | 18*
COc1ccc(NS(=O)(=O)c2ccc3c(c2)OCCO3)cc1OC | 2 | 26* | -2 | -13 | 36* | 14
O=[N+]([O-])c1ccc(C(=S)N2CCCC2)cc1 | -5 | -7 | -4 | 1 | -8 | 0
O=C(NC1CCCC1)C1CC(O)CN1C(=O)Nc1ccccc1 (stereo not drawn) | 0 | -12 | -17 | 13 | -12 | 0
CC(C)CSC1=NSC2=NC(=O)/C(=C\c3ccccc3)C(=N)N12 | -3 | 15 | -14 | -6 | 0 | 0
O=C(NCC1CC1)c1csc([C@@H]2O[C@H](CO)[C@H](O)[C@H](O)[C@H]2O)n1 | 0 | -8 | -6 | 4 | 9 | 0
Cc1onc(-c2ccccc2)c1C(=O)NNC(=S)NC(=O)c1ccc(Cl)cc1Cl | 90* | 16 | -12 | -28 | 1 | 26*
CC(C)C(=O)Nc1ccc(Br)cc1Cl | -11 | -3 | -13 | 1 | 56* | -2
C[C@@H](NS(=O)(=O)c1cc(Cl)ccc1F)[C@H](O)c1ccccc1 | -3 | -1 | -3 | -2 | 3 | 0
Cc1nc2sc(C(c3ccc(Cl)cc3)N3CC(C)OC(C)C3)c(O)n2n1 (stereo not drawn) | 11 | -20 | 1 | 23* | 20 | 0
CC1CCC(C(C)C)C(OC(=O)COC(=O)c2cccn2C)C1 (stereo not drawn) | -5 | -3 | 14 | 2 | -8 | 0
COc1cc2[nH]c(=O)n(CCC(=O)N3CC=C(c4ccccc4)CC3)c(=O)c2cc1OC | -2 | 16 | 9 | -2 | -13 | 1
COc1ccc(-n2nc(C(=O)NCC(=O)N3CCN(c4ccccn4)CC3)c3ccccc3c2=O)cc1 | -2 | 9 | 10 | -7 | 9 | 2
COC(=O)C1(NC(=O)CNC(=O)OCc2ccccc2)CCCC1 | -3 | -12 | 3 | 4 | 4 | 0
O=C(COC(=O)c1ccc(O)cc1O)NC(=O)Cc1ccccc1 | 33* | 4 | 12 | 2 | -1 | 18*
COc1ccc(NC(=O)Cn2nnc(C(=O)NCCc3ccccc3)c2N)cc1 | -4 | -5 | 15 | 11 | 3 | 19*
CCCN1CCC(=O)N([C@H](CSc2ccccc2)c2ccccc2)CC1 | -14 | 15 | 17 | -20 | -13 | 1
O=C(O)/C=C/C(=O)N(CC1CCCO1)C1CC(=O)N(c2c(Cl)cccc2Cl)C1=O (stereo not drawn) | -3 | -8 | 18 | 7 | -6 | 17*
CCOC(=O)c1sc(NC(=O)CSc2ccccn2)c(C#N)c1C | -4 | 3 | -6 | 2 | -12 | 0
Cc1ccc2c(c1)CCCN2CC(=O)Nc1cccc(S(=O)(=O)N2CCCC2)c1 | -8 | 32* | -16 | -17 | -3 | 1
Cc1cc(N(C)C)cc(C)c1N=Nc1cc[n+]([O-])cc1 | -6 | -19 | 10 | 12 | -6 | -1
SMILES | CHRM1 agonist | M1 antag | CHO-K1 Ca PAM | M1 PAM | CHO-K1 Ca antag | CHO-K1 Ca ag
Cc1cc(Br)cnc1NC(=S)Nc1ccc(F)cc1F | -5 | 1 | 9 | 1 | -14 | 3
Cc1n[nH]c(C)c1N1C(=O)c2cccc3c(N4CCCCCC4)ccc(c23)C1=O | 93* | 63* | -3 | -20 | 55* | 83*
O=C(NCc1cccc(Cl)c1)c1cc(COc2ccc3ncccc3c2)on1 | -3 | 28 | -2 | -10 | 7 | 12
COc1cc(N(C(C)=O)c2ccc(O)c(C(=O)O)c2)c2ncccc2c1 | 1 | -8 | 10 | 2 | -12 | 0
CC(=O)Oc1ccc2c(C)cc(=O)[nH]c2c1 | 1 | -2 | -8 | 6 | 26* | -1
CCCCCN(C(=O)CCC(=O)OCCOc1cccc(C)c1)c1c(N)n(CCCC)c(=O)[nH]c1=O | -2 | 1 | 8 | 7 | -4 | 2
O=C(Nc1ccc(Cl)cc1)Nc1ccccc1NS(=O)(=O)c1cccs1 | 2 | 34* | -2 | -26 | 34* | 16*
Cc1cccc(N2CCN(C(=O)C3CC(=O)N(c4ccc5c(c4)OCCO5)C3)CC2C)c1 (stereo not drawn) | 2 | 30* | -3 | -18 | -1 | 11
CCC(=O)c1ccc(OCC(=O)NCc2ccccc2CN2CCCC2)cc1 | -8 | 13 | 9 | -10 | -9 | 0
CSc1nc(C)c(C(=O)C[n+]2ccccc2)cc1C#N | -7 | 28* | 16 | -14 | -10 | 0
Cc1nc([N+](=O)[O-])c(SCC(O)CCl)n1Cc1ccc(Cl)cc1 (stereo not drawn) | -3 | 13 | 13 | -6 | 15 | 23*
Cc1nc2c(-c3ccc(F)cc3)c(C)nn2c(C)c1CCC(=O)Nc1ccccc1 | -2 | 7 | -8 | 3 | 0 | 0
NNC(=O)CCN1CCN(C(c2ccccc2)c2ccccc2)CC1 | -7 | 61* | 14 | -16 | -15 | 0
COc1ccc(C2(C)NC(=O)N(CC(=O)Nc3cccnc3Cl)C2=O)cc1 (stereo not drawn) | 10 | -7 | -3 | 8 | 0 | 6
O=C1CC(c2ccccc2)CC(O)=C1C=NCCN1CCNCC1 (stereo not drawn) | 10 | 25* | 14 | -7 | -3 | 0
CCN(CC)CCOC(=O)C1c2ccccc2Oc2ccccc21 | -9 | 99* | 5 | -22 | -4 | 1
CN(CC1CCCN(CCc2ccc(Cl)cc2)C1)C(=O)c1ccco1 (stereo not drawn) | -6 | 35* | 15 | -16 | -11 | -1
CCn1nc(C)c(CN2CCCC(CO)(Cc3ccccc3)C2)c1C (stereo not drawn) | -8 | -8 | 11 | 2 | -12 | 0
O=S(=O)(Nc1cccnc1)c1ccc(C2CCCCC2)cc1 | 6 | 27* | 9 | -19 | 22 | 10
CCN=c1sc(C(=O)NCCc2ccccc2)cc(=O)n1CC | 4 | 30* | 7 | -4 | 15 | 6
COc1ccc(-c2cc(NC=O)c3ncc(-c4cccc(C(=O)NCCN(C)C)c4)n3c2)c(OC)c1 | -10 | 85* | 8 | -33 | -10 | 0
COc1ccc(NC(=O)/C=C/c2c(Cl)nc3ccccn23)cc1 | -7 | -3 | 15 | 3 | 1 | 1

Assay outcomes (PubChem)
